Laboratory results taken from PubChem BioAssay (NCI).
This is part of a sample that, as a whole, favours compounds with a hit. Of some 83,000 tested, about 20% had one in any assay.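 Method: cells in 96-well plates; compound added at one concentration; 48 h incubation; percent growth measured; values under 10 scored active.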 A number with no mark means an inactive call. Calls of active or inactive are those of the source.

The compounds below were run on MDA-MB-468 breast (assay: NCI-60 one-dose screen, 48 h (100 = growth as untreated, 0 = no growth, -100 = all killed)). Conditions: 10 µM unless noted.
In the case of `Cc1nc2c(-c3cnc(N)nc3)nc(N3CCOCC3)nc2n1C(C)C`, the growth is reported as -34.6% (active). With `CCOC(=O)c1cc(C(=O)c2cc(OC)cc(OC)c2)n2ccc3ccccc3c12` the growth was 74.5%. `O=C1[C@@H]2Cc3c([nH]c4ccccc34)[C@H](c3c(Cl)cccc3Cl)N2C(=O)CN1C1CCN(CC2CCCCC2)CC1` gave a growth of 47.8%. With `NCCCCCNc1noc(Cc2c[nH]c3cc(Br)ccc23)n1` the growth was 4.11% (active). Work on `O=C(O)CCC(=O)c1ccc(C2CCCCCC2)cc1` yielded a growth of 105%. `COc1ccc(COC=O)cc1` was tested, and the growth was 114%. `C[C@@H]1CC[C@@H]2[C@@H]1[C@H](OC(=O)c1ccc3ccccc3c1)[C@]1(C3CCCCC3)C[C@@H](OC(=O)CO)[C@@]2(C)O1` showed a growth of 63.6%. With `CCCCC1(CC)COC(CCC)OC1` (stereo not given) the growth was 99.7%. In the case of `CSc1nc(-c2cccc(NC(=O)CCl)c2)c(C#N)c(=O)n1C`, the growth is reported as -4.77% (active). Work on `CCCCCCCCCCC1OC(C)CC(C)O1` (stereo not given) yielded a growth of 98.5%. `CN1C(=O)[C@H]2c3c1cccc3[C@@]13NC(=O)O[C@H]1[C@H](CCC3(C)C)C2(C)C` was tested, and the growth was 78.6%. `O=C1C=CC2(O)OC/C(=C\c3ccccc3)C(O)=C2C1=O` (stereo not given) was tested, and the growth was 10.3%. For `O=C(Nc1cc(=O)[nH]c(=O)[nH]1)C(Cl)Cl`, the growth was 98.5%. `CCOC(=O)c1ccoc1` was tested, and the growth was 95.7%. For `C=CCn1c(SCC(=O)Nc2ccc(C(=O)/C=C/c3cc(OC)c(OC)c(OC)c3)cc2)nnc1-c1ccc(Cl)cc1`, the growth was 2.35% (active). `CN(C)CCCNc1c2ccccc2nc2ccccc12` gave a growth of 83.4%. Compound `COc1cccc(OC)c1OC(=O)c1ccccc1` has a growth of 105%. With `COc1cc(C2CC(=O)Nc3c2c(C)nn3-c2nc3ccccc3[nH]2)c(OC)c(OC)c1OC` (stereo not given) the growth was 31.1%. For `COc1cc(-c2nn(-c3cccc(NC(=O)NCCNS(=O)(=O)c4ccc(Cl)cc4)c3)cc2-c2ccncc2)ccc1Cl`, the growth was -35.8% (active). `CC(CCC(=O)O)[C@H]1CCC2C3C(=O)C[C@@H]4CC(=O)CC[C@]4(C)C3CC(=O)[C@@]21C` (stereo not given in full) was tested, and the growth was 112%. In the case of `CCC(C#N)(CC)c1ccccc1`, the growth is reported as 105%. For `COc1cc(C2CC(c3ccc(C)cc3)=NN2C(C)=O)ccc1Oc1ccnc2cc(Cl)ccc12` (stereo not given), the growth was 78.6%. `CCCc1nn2c(CCC(=O)c3nc4ccc([N+](=O)[O-])cc4[nH]3)nnc2s1` showed a growth of 114%. Work on `CCCn1cc2c(=O)nc3sc(Cc4ccccc4)c(C)n3c2n1` yielded a growth of 111%. In the case of `CS(=O)CC(=N\O)/C(CS(C)=O)=N\O` (stereo not given), the growth is reported as 104%.
